# Experimental data published in PubChem BioAssay AID1851 (National Center for Advancing Translational Sciences (NCATS), 2009).
# Values joined by “and” are separate entries in the source; they are usually repeats but may differ in a detail not shown here. Equal entries are not always repeated. Hit rate of the full screen: of about 16,000 compounds, about 5,800 (36%) were called active. Another 23% or so got no clear call; they are omitted. This is one part of the list. Values without a mark were called inactive. Calls follow the shape of the dose curve; as a rule, active = well fitted curve in the direction sought with a large enough effect; inconclusive = small, poorly fitted or top-dose-only effect, or effect the other way; inactive = no such curve, though single readings can be large or run the other way.
# Target: Cytochrome P450 2C19 (Homo sapiens) (UniProt P33261)
# Assay: Cytochrome panel assay with activity outcomes
# Conditions: recombinant CYP, pro-luciferin dealkylation, luminescence, p450-cyp2c19; series mostly up to 57.1 µM
# % is scaled to controls: 0 for no effect and ±100 for the full control effect.
# Chain of Cytochrome P450 2C19 (Homo sapiens) (P33261 whole entry, looked up): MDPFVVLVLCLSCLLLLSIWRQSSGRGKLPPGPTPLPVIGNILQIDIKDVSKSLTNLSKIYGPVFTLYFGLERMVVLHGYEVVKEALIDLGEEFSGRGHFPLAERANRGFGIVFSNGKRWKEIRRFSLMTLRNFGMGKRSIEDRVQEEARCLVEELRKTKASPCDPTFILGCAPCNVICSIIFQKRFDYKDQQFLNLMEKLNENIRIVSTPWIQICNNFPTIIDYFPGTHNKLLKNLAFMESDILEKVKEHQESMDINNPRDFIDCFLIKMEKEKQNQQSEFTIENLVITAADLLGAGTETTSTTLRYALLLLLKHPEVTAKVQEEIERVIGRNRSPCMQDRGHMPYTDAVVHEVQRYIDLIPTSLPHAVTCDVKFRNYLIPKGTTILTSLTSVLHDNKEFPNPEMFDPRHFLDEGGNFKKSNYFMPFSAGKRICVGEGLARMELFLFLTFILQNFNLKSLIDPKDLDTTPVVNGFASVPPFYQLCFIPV
SMILES,AC50,"activity, negative = inhibition"
COC(=O)[C@H]1C[C@@H]1[C@H](NC(=O)c1cccnc1)c1ccccc1,inactive,–
CN(CC(=O)Nc1ccc(F)c(F)c1)S(=O)(=O)c1cccc2nsnc12,3.55 µM (active),–
O=C(Cn1c(C(F)(F)F)nc2ccccc21)c1ccc(F)cc1,1.58 µM (active),–
N[C@@H](CCCP(=O)(O)O)C(=O)O,inactive,–
O=C1C[C@@H](O)[C@@H](O)[C@H]2[C@@H]3C(=O)N(C4CCCCC4)C(=O)[C@@H]3CC[C@H]12,–,13.8% [at 11.4 µM] and 12.1% [at 11.4 µM] and 0.0924% [at 11.4 µM]
Cc1cccc(C)c1NC(=O)CS(=O)CC(=O)Nc1ccc(F)cc1F (configuration not stated),inactive,–
O=[N+]([O-])c1cccnc1N1CCOCC1,inactive,–
CC(C)NC[C@@H](O)COc1ccccc1-n1cccc1,inactive,–
Cc1cccc(Sc2c([N+](=O)[O-])ncn2C)n1,inactive,–
COCCN1CN=C(Nc2nc3ccccc3o2)NC1,inactive,–
COCC(=O)N1CCC2(CC1)CN(c1ccccn1)C2,inactive,–
CCNc1ncc2nc(-c3cn(C)c4ccccc34)c(=O)n(CCC#N)c2n1,inactive,–
O=[N+]([O-])c1ccc(Cl)c(-c2ccc(/C=N/c3c(-c4ccco4)nc4ccccn34)o2)c1,inactive,–
CCC/C=C(\CCC)C(NC(=O)c1ccc(C(F)(F)F)cc1)c1ccc(C(F)(F)F)cc1 (configuration not stated),inactive,–
CC(C)(C)N(NC(=O)Nc1ccc(Cl)c(Cl)c1)C(=O)c1ccccc1,1.26 µM (active),–
O=C(O)c1ccccc1C(=O)Nc1ccc(S(=O)(=O)Nc2nccs2)cc1,inactive,–
CCNC(=O)C1CC(=O)OC12CCCCC2 (configuration not stated),inactive,–
CN1CCN(c2nc(-c3ccccc3C(F)(F)F)nc3ccccc23)CC1,inactive,–
CN(C)C=Nc1ccc2nn(-c3ccccc3)nc2c1,17.8 µM (active),–
Nc1nc(SCCc2ccccc2)c2[nH]cnc2n1,0.631 µM (active),–
CSc1nc(C)c(CCOC(=O)c2ccccc2)c(=O)[nH]1,15.8 µM (active),–
Cc1cccc(NC(=O)Cn2c(=O)oc3ccccc32)c1,3.16 µM (active),–
CCc1cc2c(=O)c(-c3cnn(-c4ccccc4)c3)coc2c(CN2CCOCC2)c1O,20 µM (active),–
CCCNS(=O)(=O)c1ccc(OCC(=O)OC)cc1,10 µM (active),–

SMILES,AC50,"activity, negative = inhibition"
Oc1ccc(CNCc2ccccc2)c2cccnc12,–,-5.63% [at 11.4 µM]
CC(C)=CCC/C(C)=C/CO/N=C1/C[C@@H](O)[C@@H](O)[C@@H]2[C@@H]3C(=O)N(C(C)(C)C)C(=O)[C@H]3CC[C@@H]12,–,-29.1% [at 11.4 µM]
Cc1ccsc1/C=N/Nc1nc(Cl)c(Cl)cc1Cl,7.94 µM (active),–
Cn1c2c(c(=O)n(C)c1=O)[C@@H]1c3c(ccc4ccccc34)OC[C@@H]1CO2,14.1 µM (active),–
O=C(O)[C@@H]1[C@@H](C(=O)Nc2ncccn2)[C@@H]2C=C[C@@H]1O2,–,0.77% [at 11.4 µM]
FC(F)(F)c1ccccc1-c1nc(Nc2ccncc2)c2ccccc2n1,2 µM (active),–
CC(=O)O[C@@H](C)C[N+](C)(C)C,inactive,–
Cc1cnn(-c2cc(N/N=C/c3ccccc3)ncn2)c1,inactive,–
CC(C)CN(CC#N)CC(C)C,–,2.34% [at 11.4 µM]
CSc1ccc(CNc2ccc(Cl)cc2)cc1,0.02 µM (active),–
COc1cc(/C=C(\C#N)C(=O)c2ccc(O)c(O)c2)cc(I)c1O,inactive,–
Nc1nc2c(c(=O)[nH]1)N[C@H](CCNc1ccc(C(=O)O)cc1)CN2,–,0.2% [at 11.4 µM]
Cc1c(O)c(=O)n(-c2ccccc2)n1C,inactive,–
CN1CCC2(CC1)CCN(C(=O)c1cc(C(F)(F)F)cc(C(F)(F)F)c1)CC2,inactive,–
CCCCN1C(=O)CN(CCc2ccccc2)C(=O)C1c1ccc(OC)cc1 (configuration not stated),7.08 µM (active),–
CO[C@@H]1COC(=O)[C@H](CCSC)NC(=O)C/C=C\[C@@H](C)COC(=O)[C@@H]2CCCN2C(=O)C/C=C\[C@H]1C,–,43.9% [at 11.4 µM]
O=C(N/N=C/c1ccco1)c1ccc(Br)o1,inactive,–
CS(=O)(=O)N1CCC2(CC1)CN(Cc1cc(C(F)(F)F)cc(C(F)(F)F)c1)C2,inactive,–
O=C(O)C1CCC(=O)N(C2CC2)C1c1ccccc1 (configuration not stated),inactive,–
Cc1ccc2nc(N3CCN(S(=O)(=O)c4ccc5c(c4)OCCO5)CC3)c(C#N)cc2c1,2.51 µM (active),–
Cc1cnc(CNc2nc(-c3ccc(C(=O)N(C)C)cc3)nc3ccccc23)cn1,inactive,–
O=C1c2ccccc2C(=O)c2c1ccc(C(=O)O)c2-c1ccc2ccccc2c1,2.51 µM (active),–
COc1cccc([C@H](O)Cn2cc(-c3cccc(CON=C(C)C)c3)nn2)c1,–,-19.8% [at 11.4 µM]
